One assay concerns Staphylococcus aureus. The assay can be described thus: Antibacterial activity against Staphylococcus aureus MRSA ATCC 43300 (CO-ADD:GP_020); MIC in CAMBH media using NBS plates, by Resazurin F(560/590). The conditions noted are these: Concentration 20 uM, ASSAY_TEST Inhibition of Bacterial Growth, detection method Resazurin, Fluorescence (ex560/em590), MEDIA CAMHB, plate type 384well, CORNING #3640, time 18 hr. The format is functional.

Another assay concerns Acinetobacter baumannii. Briefly: Antibacterial activity against Acinetobacter baumannii ATCC 19606 (CO-ADD:GN_034); MIC in CAMBH media using NBS plates, by Resazurin F(560/590). The settings on record: Concentration 20 uM, ASSAY_TEST Inhibition of Bacterial Growth, detection method Resazurin, Fluorescence (ex560/em590), MEDIA CAMHB, plate type 384well, CORNING #3640, time 18 hr. The format is functional. (In general: Resazurin is reduced to fluorescent resorufin, in cell work by metabolically active cells.)

The subject of another assay is Escherichia coli. The assay can be described thus: Antibacterial activity against Escherichia coli ATCC 25922 (CO-ADD:GN_001); MIC in CAMBH media using NBS plates, by Resazurin F(560/590). The format is functional. The conditions noted are these: Concentration 20 uM, ASSAY_TEST Inhibition of Bacterial Growth, detection method Resazurin, Fluorescence (ex560/em590), MEDIA CAMHB, plate type 384well, CORNING #3640, time 18 hr.

The next assay relates to Klebsiella pneumoniae. The conditions noted are these: Concentration 20 uM; ASSAY_TEST Inhibition of Bacterial Growth; detection method Absorption (OD600); MEDIA CAMHB; plate type 384well; NBS; CORNING #3640; time 18 hr.
Another assay concerns Candida albicans. The conditions noted are these: 20 µM.
The subject of a further assay is Cryptococcus neoformans. The conditions noted are these: Concentration 20 uM; ASSAY_TEST Inhibition of Fungal Growth; detection method Resazurin; Absorption (OD600-OD570); plate type 384well; NBS; CORNING #3640.

For part of these data: Measured potencies and affinities stand elsewhere.

A word on the Inhibition: it is the drop in the measured response relative to a control, in per cent.

Turning to `CC1=CC2=C(C=O)C(=O)[C@](C)(O)[C@@H](O)C2=CO1`, the Inhibition in the assay on Staphylococcus aureus is -0.76%; in the assay on Acinetobacter baumannii, 11.76%; in the assay on Escherichia coli it was 8.5%; in the assay on Klebsiella pneumoniae it was 9.69%; with Candida albicans, 4.9%; in the assay on Cryptococcus neoformans, -12.05%.

For the compound `Cn1c(=O)c2nc(COc3ccc(C(C)(C)C)cc3)[nH]c2n(C)c1=O`, the Inhibition in the assay with Staphylococcus aureus is -1.06%; in the assay with Acinetobacter baumannii, -14.84%; in the assay with Escherichia coli, 1.91%; in the assay on Klebsiella pneumoniae it was 9.47%; with Candida albicans, 3.68%; in the assay with Cryptococcus neoformans, -17.46%.

On to `Cc1nc(O)c2c3c(sc2n1)CCCC3`, for which the Inhibition in the assay on Staphylococcus aureus was 1.78%; in the assay with Acinetobacter baumannii it was -6.79%; with Escherichia coli, 6.4%; in the assay on Klebsiella pneumoniae, -0.52%; in the assay on Candida albicans, -0.04%; in the assay with Cryptococcus neoformans, -11.89%.

As for `CC(=O)Oc1c(C)c(OC(C)=O)c2c(c1C(C)=O)OC1CC(=O)C(C(C)=O)=C(O)C21C` (stereo not given), the Inhibition with Staphylococcus aureus is 13.8%; with Acinetobacter baumannii, -11.04%; in the assay on Escherichia coli it was 18.15%; in the assay with Klebsiella pneumoniae, 8.45%; in the assay with Candida albicans, 3.77%; in the assay on Cryptococcus neoformans it was -8.61%.

As to `c1ccc(-c2nnc(-c3ccccn3)[nH]2)nc1`, the Inhibition is 12.66% with Staphylococcus aureus; 11.56% with Acinetobacter baumannii; -1.7% in the assay with Escherichia coli; 7.68% in the assay with Klebsiella pneumoniae; 4.71% in the assay on Candida albicans; -5.04% in the assay with Cryptococcus neoformans.

Regarding `NC(=O)c1ccccc1OCC(=O)Nc1ccc(Cl)c(Cl)c1`, the Inhibition in the assay on Staphylococcus aureus was 5.21%; in the assay with Acinetobacter baumannii it was -16.17%; in the assay with Escherichia coli, 19.19%; in the assay on Klebsiella pneumoniae, 9.46%; in the assay with Candida albicans, 4.37%; in the assay with Cryptococcus neoformans, -18.28%.

Consider `COc1ccc2c(C)cc(C)nc2n1`, for which the Inhibition is 4.34% in the assay on Staphylococcus aureus; -9.69% with Acinetobacter baumannii; 1.95% in the assay on Escherichia coli; -0.51% in the assay on Klebsiella pneumoniae; 3.88% with Candida albicans; -1.59% in the assay with Cryptococcus neoformans.

`COc1ccccc1C1OC2=Nc3cc([N+](=O)[O-])ccc3NC2=C1O` (stereo not given): the Inhibition in the assay on Staphylococcus aureus is 8.5%; in the assay with Acinetobacter baumannii it was -1.62%; in the assay on Escherichia coli it was 2.79%; in the assay with Klebsiella pneumoniae it was 1.15%; in the assay on Candida albicans, 0.19%; with Cryptococcus neoformans it was -4.37%.

Take `COc1cc(C(O)c2nc3ccccc3s2)cc(OC)c1OC` (stereo not given): the Inhibition in the assay with Staphylococcus aureus is 9.75%; in the assay with Acinetobacter baumannii, -15.16%; with Escherichia coli, 6.66%; in the assay on Klebsiella pneumoniae, 12.12%; with Candida albicans it was 9.5%; in the assay with Cryptococcus neoformans, -12.06%.

Regarding `CCCCN1C(=O)CC(C(=O)OCC)=C1C`, the Inhibition in the assay on Staphylococcus aureus was -5.09%; in the assay on Acinetobacter baumannii, -15.76%; in the assay on Escherichia coli, -0.5%; in the assay with Klebsiella pneumoniae, -4.24%; in the assay with Candida albicans, 1.93%; in the assay with Cryptococcus neoformans, -4.18%.

In the case of `NC(=O)Cc1ccc2c(c1)[nH]c1ccccc12`, the Inhibition was 5.19% in the assay with Staphylococcus aureus; -14.3% with Acinetobacter baumannii; 7.64% with Escherichia coli; 6.47% with Klebsiella pneumoniae; 5.86% in the assay with Candida albicans; -8.43% with Cryptococcus neoformans.

Regarding `COC(=O)C1=CC(=O)N2CCN=C2S1`, the Inhibition in the assay on Staphylococcus aureus is 6.62%; in the assay on Acinetobacter baumannii it was 15.89%; with Escherichia coli, -3.52%; in the assay with Klebsiella pneumoniae, 13.6%; in the assay on Candida albicans it was 3.42%; in the assay on Cryptococcus neoformans, -1.02%.

As for `COc1ccc(NC(=O)c2cc3ccc4c5ccccc5[nH]c4c3cc2O)cc1`, the Inhibition in the assay with Staphylococcus aureus is 16.09%; in the assay on Acinetobacter baumannii, 5.56%; in the assay with Escherichia coli, 1.69%; in the assay on Klebsiella pneumoniae, 7.19%; in the assay with Candida albicans it was -5.12%; in the assay on Cryptococcus neoformans it was 1.29%.

On to `N#Cc1nnn(-c2ccc(Cl)cc2)c1N`, for which the Inhibition in the assay on Staphylococcus aureus is 17.83%; in the assay with Acinetobacter baumannii it was 3.74%; in the assay on Escherichia coli, 11.71%; in the assay with Klebsiella pneumoniae, -5.78%; in the assay with Candida albicans, 0.88%; in the assay with Cryptococcus neoformans, -4.67%.

Turning to `CCCn1cnc2c(Sc3c([N+](=O)[O-])ncn3C)nc(N)nc21`, the Inhibition was -2.1% with Staphylococcus aureus; -3.75% with Acinetobacter baumannii; 6.82% in the assay on Escherichia coli; 9.05% with Klebsiella pneumoniae; 1.1% with Candida albicans; -2.37% with Cryptococcus neoformans.

On to `O=C(Nc1ccc2ccccc2c1)c1ccc(Cl)cc1Cl`, for which the Inhibition with Staphylococcus aureus is 8.36%; in the assay with Acinetobacter baumannii it was -2.05%; with Escherichia coli, 3.67%; in the assay with Klebsiella pneumoniae it was -0.53%; in the assay on Candida albicans, -0.67%; in the assay on Cryptococcus neoformans, -1.28%.

For the compound `NC(=O)c1nc2c([nH]c1=O)CCCC2`, the Inhibition in the assay with Staphylococcus aureus was 15.95%; with Acinetobacter baumannii, -15.59%; with Escherichia coli it was 13.49%; in the assay with Klebsiella pneumoniae, -0.68%; with Candida albicans, -0.94%; with Cryptococcus neoformans it was -4.35%.

`CCC(C)n1c(C)cc(=O)n1C(C)CC` (stereo not given): the Inhibition with Staphylococcus aureus was 2.1%; in the assay with Acinetobacter baumannii, -5.44%; in the assay with Escherichia coli, -0.28%; with Klebsiella pneumoniae, 0.77%; with Candida albicans it was -0.29%; in the assay with Cryptococcus neoformans, -4.99%.

As for `OC1COC(OCc2ccccc2)C(O)C1O` (stereo not given), the Inhibition was 21% in the assay on Staphylococcus aureus; -10.71% in the assay on Acinetobacter baumannii; 8.16% with Escherichia coli; 4.56% with Klebsiella pneumoniae; 0.34% in the assay on Candida albicans; -6.82% with Cryptococcus neoformans.

On to `NNC(=O)c1nnsc1-c1csnn1`, for which the Inhibition with Staphylococcus aureus is -28.09%; with Acinetobacter baumannii, 0.78%; with Escherichia coli, -18.51%; with Klebsiella pneumoniae, 1.34%; in the assay on Candida albicans, 13.6%; with Cryptococcus neoformans, 15.04%.

On to `CSC(=NS(=O)(=O)c1ccccc1)NNC(=O)c1c(-c2c(Cl)cccc2Cl)noc1C`, for which the Inhibition in the assay on Staphylococcus aureus is 2.63%; in the assay on Acinetobacter baumannii, 2.35%; in the assay on Escherichia coli, -1.44%; with Klebsiella pneumoniae it was 10.18%; in the assay on Candida albicans, 6.77%; in the assay on Cryptococcus neoformans, -2.9%.

Consider `NNC(=O)CNC(=O)Nc1nnc(S)s1`, for which the Inhibition with Staphylococcus aureus was 1.09%; in the assay with Acinetobacter baumannii, 15.79%; in the assay on Escherichia coli it was -4.75%; in the assay on Klebsiella pneumoniae it was 16.78%; in the assay on Candida albicans it was 2.5%; with Cryptococcus neoformans, -8.13%.

As to `COc1ccc(C(=S)N2CCN(c3ccccc3C)CC2)cc1`, the Inhibition is 6.05% in the assay on Staphylococcus aureus; -20.13% with Acinetobacter baumannii; 15.7% in the assay on Escherichia coli; 10.93% in the assay with Klebsiella pneumoniae; 24.1% in the assay with Candida albicans; -16.11% with Cryptococcus neoformans.

As for `CCOC(=O)c1ccc(NC(=O)Oc2cc(C)c(Cl)cc2C(C)C)cc1`, the Inhibition in the assay on Staphylococcus aureus is 20.21%; with Acinetobacter baumannii, 9.47%; in the assay on Escherichia coli, 4.16%; in the assay on Klebsiella pneumoniae, 12.01%; in the assay with Candida albicans, 4.36%; with Cryptococcus neoformans it was -1.17%.

Take `CCc1noc2cc(-c3ccccc3)n(C)c(=O)c12`: the Inhibition in the assay on Staphylococcus aureus is -11.16%; in the assay with Acinetobacter baumannii, 2.9%; in the assay on Escherichia coli, -6.9%; in the assay on Klebsiella pneumoniae it was 8.09%; in the assay on Candida albicans it was 1.75%; in the assay with Cryptococcus neoformans it was -7.67%.

The values above are taken from ChEMBL document CHEMBL4296182, “CO-ADD screening of NIH NCI Diversity Set V”.
